# Results from PubChem BioAssay (NCATS).
# Records with an inconclusive call do not appear. A call without a number means that no potency is given here. Activity calls are given as the source filed them. Calls follow the shape of the dose curve; as a rule, active = well fitted cell-killing curve with a large enough effect; inconclusive = small, poorly fitted or top-dose-only effect; inactive = no such curve, though single readings can be large or run the other way.
# Assay: qHTS of pediatric cancer cell lines to identify multiple opportunities for drug repurposing: Primary screen for NB1643 cells (AID 1347099); also: nearly all actives have a fitted effect of over 50% in size
# Conditions: NB1643 neuroblastoma viability, CellTiter-Glo luminescence, 48 h; series mostly up to 46 µM
# How it was run: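 ATP-based luminescence (CellTiter-Glo) quantifies viability after a 48-hour exposure. Compounds are dosed across 8 or 11 final concentrations; DMSO and 2.3 µM bortezomib serve as controls.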
row,Structure (SMILES),Potency
1,Cc1ncc2n1-c1ccc(Cl)cc1C(c1ccccc1F)=NC2,inactive
2,C[C@]12Cc3nonc3C[C@@H]1CC[C@@H]1[C@@H]2CC[C@@]2(C)[C@H]1CC[C@]2(C)O,inactive
3,CC[C@H]1C[C@@H]2C[C@H]3c4[nH]c5ccc(OC)cc5c4CCN(C2)[C@@H]13,inactive

# Assay: qHTS of pediatric cancer cell lines to identify multiple opportunities for drug repurposing: Primary screen for LAN-5 cells (AID 1347100); also: potency is read from the fitted curve at half-maximal effect
# Conditions: LAN-5 neuroblastoma viability, CellTiter-Glo luminescence, 48 h; series mostly up to 46 µM
# How it was run: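 Viability after 48 h compound treatment at 37C, 500-1,000 cells/well, read as ATP luminescence with CellTiter-Glo. Primary screens used 11-point (MIPE, 0.78 nM-46 µM) or 8-point (NPC, 0.59 nM-46 µM) final concentrations; follow-up screens used 11-point dilutions.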
row,Structure (SMILES),Potency
1,CC(C)NCC(O)c1ccc(N)c(C#N)c1 (stereo not given),inactive
2,CC(C)[N+](C)(CCC(C(N)=O)(c1ccccc1)c1ccccc1)C(C)C,inactive
3,CCN(CC)C(C)C(=O)c1ccccc1 (stereo not given),inactive
4,CCC1(c2ccccc2)CCC(=O)NC1=O (stereo not given),inactive
5,O=C(O)c1nn(Cc2ccc(Cl)cc2Cl)c2ccccc12,inactive
6,CCOC(=O)c1ncn2c1CN(C)C(=O)c1c(I)cccc1-2,inactive
7,CNC(=O)Oc1cccc2ccccc12,inactive
8,COc1ccc(C(=O)N2CCCC2=O)cc1,inactive
9,C[C@]12C=CC(=O)C=C1CC[C@@H]1[C@@H]2CC[C@@]2(C)[C@H]1CC[C@]2(C)O,inactive
10,C=CC[C@]1(O)CC[C@H]2[C@@H]3CCC4=CC(=O)CCC4=C3C=C[C@@]21C,inactive
11,OC(O)C(Cl)(Cl)Cl,inactive
12,CN(C)CCc1c[nH]c2cccc(O)c12,38.2 µM (active)
13,c1cc2c(c(N3CCNCC3)c1)OCCO2,inactive
14,CC(Cc1ccc2c(c1)OCO2)NO (stereo not given),inactive
15,CN1C(=O)CN=C(c2ccccc2)c2cc([N+](=O)[O-])ccc21,inactive
16,CC1N=C(N)OC1c1ccccc1 (stereo not given),inactive
17,CC1=C2[C@H]3OC(=O)[C@@H](C)[C@@H]3CC[C@@]2(C)C=CC1=O,inactive
18,CCCCCCCCCCCC[N+](C)(C)CCOc1ccccc1,23.7 µM (active)
19,CN1C(=O)CN=C(c2ccccc2)c2cc(Cl)ccc21,inactive

row,Structure (SMILES),Potency
1,COC(=O)C1=CCCN(C)C1,inactive
2,CC(C)=CCN1CC[C@@]2(C)c3cc(O)ccc3C[C@@H]1[C@@H]2C,inactive
3,CNC(=O)NC(O)C(Cl)(Cl)Cl (stereo not given),inactive
4,CC(C)(O)C(Cl)(Cl)Cl,inactive
5,CCCCC1C(=O)NC(=O)N(C2CCCCC2)C1=O (stereo not given),inactive
6,CCCN(CCC)CCc1c[nH]c2ccccc12,inactive
7,Oc1c(Br)cc(Br)cc1Br,inactive
8,ClCCCN1CCN(c2cccc(Cl)c2)CC1,inactive
9,COc1cc(CC#N)cc(OC)c1OC,inactive
10,CNC(C)Cc1ccc2c(c1)OCO2 (stereo not given),inactive
11,COc1ccc(CN2CCNCC2)c(OC)c1OC,inactive
12,OC(c1ccccc1)(c1ccccc1)C1CCNCC1,inactive
13,CCOC(=O)NC(C)(C)Cc1ccc(Cl)cc1,inactive
14,Cc1ccc(N=CN(C)C=Nc2ccc(C)cc2C)c(C)c1,inactive
15,C[N+](C)(C)CCOC(=O)C(O)(c1ccccc1)c1ccccc1,inactive
16,O=C(N[C@H]1N=C(c2ccccc2F)c2cccc3c2N(CC3)C1=O)c1cc2ccccc2[nH]1,inactive
17,CCOC(=O)C(c1c(O)c2ccccc2oc1=O)c1c(O)c2ccccc2oc1=O,inactive
18,CC1Sc2c(C(=O)O)c(=O)c3cc(F)c(N4CCNCC4)cc3n21 (stereo not given),inactive
